From PubChem BioAssay (Tox21)
Several values for one entry are separate records, joined by “and”; a condition that tells them apart may be missing. Equal entries are not always repeated. Results filed as inconclusive are left out. A structure can be active in one record and inactive in another. Activity calls are given as the source filed them. Unless noted, calls come from the whole dose curve; as a rule, active = well fitted curve in the direction sought with a large enough effect in the repeat runs; inconclusive = weak or mixed curves; inactive = no such curve, though single readings can be large; an effect the other way counts as inactive or inconclusive.

Columns and labels:
[1] = qHTS assay for small molecule agonists of the p53 signaling pathway - cell viability (AID 651633; calls by dose curve; note: nearly all actives have a fitted effect of over 30% in size; note: potency is the fitted concentration of half-maximal effect)
Method in brief: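 p53RE-bla cells were treated with compound for 16 hours at 37 C. Cytotoxicity was then measured as CellTiter-Glo luminescence after 30 min at room temperature.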

[2] = qHTS assay for small molecules that induce genotoxicity in human embryonic kidney cells expressing luciferase-tagged ATAD5 - cell viability (AID 651634; calls by dose curve; note: nearly all actives have a fitted effect of over 25% in size; note: potency is the fitted concentration of half-maximal effect)
Method in brief: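 Fluorescence from CellTiter-Fluor, reporting protease activity within live cells, served as the viability read-out. HEK293T cells carrying luciferase-tagged ATAD5 had been treated with compound for 15.5 hr at 37C.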

[3] = qHTS assay for small molecule disruptors of the mitochondrial membrane potential - cell viability (AID 720634; calls by dose curve; note: nearly all actives have a fitted effect of over 20% in size; note: potency is the fitted concentration of half-maximal effect)
Method in brief: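 Cells: HepG2, 2,000/well, attached overnight. Compound 1 hr, 37 C/5% CO2. +m-MPI dye, +CellTiter-Glo 30 min RT. Readout: luminescence (ATP).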

[4] = biological target: Glucocorticoid receptor (Homo sapiens) (UniProt P04150); experiment: qHTS assay to identify small molecule agonists of the glucocorticoid receptor (GR) signaling pathway (AID 720691; active = well fitted activation curve with a large enough effect in the signal ratio in the repeat runs, not every such curve was filed as active; the % refers to the signal ratio; note: potency is the fitted concentration of half-maximal effect)
Method in brief: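 Fluorescence intensity from LiveBLAzer B/G FRET substrate (2 h, room temperature) reports beta-lactamase expression driven by the glucocorticoid response element in GR-bla HeLa cells after 18 h compound exposure at 37 C.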

[5] = qHTS assay to identify small molecule antagonists of the glucocorticoid receptor (GR) signaling pathway - cell viability counter screen (AID 720693); note: nearly all actives have a fitted effect of over 55% in size; note: potency is the fitted concentration of half-maximal effect
[6] = test system: thyroid hormone receptor (rat, GH3 cells); experiment: qHTS assay to identify small molecule agonists of the thyroid receptor (TR) signaling pathway (AID 743066; calls by dose curve)
[7] = qHTS assay to identify small molecule antagonists of the estrogen receptor alpha (ER-alpha) signaling pathway - cell viability counter screen (AID 743074; calls by dose curve;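 note: HEK293 cells carrying ER-alpha-UAS-bla reporter stimulated with 17beta-estradiol; nearly all actives have a fitted effect of over 45% in size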; note: potency is the fitted concentration of half-maximal effect)
[8] = biological target: Peroxisome proliferator-activated receptor gamma (Homo sapiens) (UniProt P37231); experiment: qHTS assay to identify small molecule agonists of the peroxisome proliferator-activated receptor gamma (PPARg) signaling pathway (AID 743094; active = well fitted activation curve with a large enough effect in the signal ratio in the repeat runs, not every such curve was filed as active; the % refers to the signal ratio)
Method in brief: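 Beta-lactamase FRET fluorescence was the read-out after a 1 h room-temperature substrate step, following 17 h compound treatment at 37C of HEK293H cells expressing a UAS-driven bla reporter responsive to PPARg.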

[9] = qHTS assay to identify small molecule antagonists of the peroxisome proliferator-activated receptor gamma (PPARg) signaling pathway - cell viability counter screen (AID 743194); details: Potency: co-treated with 50 nM rosiglitazone unless noted; note: nearly all actives have a fitted effect of over 55% in size; note: potency is the fitted concentration of half-maximal effect
Method in brief: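 Cytotoxicity counter screen in PPARg-bla HEK293H cells, same wells as reporter assay. Compounds plus 50 nM rosiglitazone (final) for 17 h at 37 C, then viability read by CellTiter-Glo luminescence.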

[10] = qHTS assay for small molecule agonists of the antioxidant response element (ARE) signaling pathway - cell viability counter screen (AID 743203; calls by dose curve; note: nearly all actives have a fitted effect of over 55% in size; note: potency is the fitted concentration of half-maximal effect)
Method in brief: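 HepG2 cells carrying ARE-driven beta-lactamase; 2,000 cells/well; 5 hrs plating; compound pinned from DMSO; 16 hrs 37C/5% CO2; CellTiter-Glo added; 30 min RT; luminescence.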

[11] = qHTS assay for small molecule activators of the heat shock response signaling pathway - cell viability counter screen (AID 743209); note: nearly all actives have a fitted effect of over 50% in size; note: potency is the fitted concentration of half-maximal effect
Method in brief: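 Luminescence from CellTiter-Glo, added after the beta-lactamase FRET read, gave the viability signal. Cells were HSE-bla HeLa treated with DMSO-dissolved compounds for 5 h at 37 C following overnight plating.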

[12] = qHTS assay to identify small molecule antagonists of the peroxisome proliferator-activated receptor delta (PPARd) signaling pathway - cell viability counter screen (AID 743213); note: nearly all actives have a fitted effect of over 50% in size; note: potency is the fitted concentration of half-maximal effect
Method in brief: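 Agonist-stimulated (L165041, 300 nM final) HEK293H PPARd UAS-bla cells are exposed to compounds for 17 h at 37 C, and ATP-based luminescence (CellTiter-Glo) from the same wells reports cytotoxicity.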

[13] = qHTS assay to identify small molecule agonists of the farnesoid-X-receptor (FXR) signaling pathway - cell viability counter screen (AID 743218); note: nearly all actives have a fitted effect of over 45% in size; note: potency is the fitted concentration of half-maximal effect
Method in brief: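 HEK 293T FXR-bla cells; 5 h pre-incubation, 16 h compound exposure at 37 C; LiveBLAzer substrate 2 h RT, then CellTiter-Glo 30 min RT, luminescence.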

[14] = qHTS assay to identify small molecule agonists of the vitamin D receptor (VDR) signaling pathway - cell viability counter screen (AID 743224); note: nearly all actives have a fitted effect of over 50% in size; note: potency is the fitted concentration of half-maximal effect
Method in brief: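 Luminescence from CellTiter-Glo, read after 30 min at room temperature, reports viability of VDR-bla cells treated with compounds for 16 h at 37C in the wells used for the beta-lactamase FRET read.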

[15] = qHTS assay to identify small molecule antagonists of the vitamin D receptor (VDR) signaling pathway - cell viability counter screen (AID 743225); note: nearly all actives have a fitted effect of over 50% in size; note: potency is the fitted concentration of half-maximal effect
Method in brief: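 Cells (VDR-UAS-bla HEK 293T) are plated, rested 4 h at 37C, dosed with compound and 3 nM final 1-alpha,25-dihydroxy vitamin D3, and incubated 16 h. Viability is taken from CellTiter-Glo luminescence in the reporter wells.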

[16] = qHTS assay to identify small molecule antagonists of the retinoid-related orphan receptor gamma (ROR-gamma) signaling pathway - cell viability counter screen (AID 1159520); note: nearly all actives have a fitted effect of over 50% in size; note: potency is the fitted concentration of half-maximal effect
Method in brief: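 Tet-on ROR gamma CHO cells were given compounds for 2 hr, then doxycycline hyclate at 1 uM final, and incubated 16 hr at 37 C. Viability was measured as ATP content by CellTiter-Glo luminescence.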

[17] = qHTS assay to identify small molecule antagonists of the estrogen receptor alpha (ER-alpha) signaling pathway using the BG1 cell line (AID 743080; calls by dose curve;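 note: BG1 cells stimulated with 17beta-estradiol alongside compound; nearly all actives have a fitted effect of over 25% in size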; note: potency is the fitted concentration of half-maximal effect)
Method in brief: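 Quantitative HTS on the Tox21 10K library: BG1 cells with endogenous ER-alpha and ERE-luciferase reporter, 17beta-estradiol stimulation, 21.5 h compound exposure, luminescence endpoint with parallel fluorescence cytotoxicity counter-read.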

[18] = qHTS assay to identify small molecule agonists of the hypoxia (HIF-1) signaling pathway (AID 1224846; active = well fitted activation curve with a large enough effect in the signal ratio in the repeat runs, not every such curve was filed as active; the % refers to the signal ratio)
Method in brief: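 Cell line: CellSensor HRE-bla ME-180; 2,000 cells/well; 0.5% dialyzed FBS; 5 h preincubation; DMSO compound pin transfer; 17 h, 37C, 5% CO2; CCF4-AM added; bla FRET signal scored for activation.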

[19] = biological target: Glucocorticoid receptor (Homo sapiens) (UniProt P04150); experiment: qHTS assay to identify small molecule antagonists of the glucocorticoid receptor (GR) signaling pathway (AID 720692; active = well fitted inhibition curve with a large enough effect in the signal ratio in the repeat runs, not every such curve was filed as active; the % refers to the signal ratio; note: potency is the fitted concentration of half-maximal effect)
Method in brief: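 HeLa GR-bla cells; cmpd + dex 5 nM final, 18 h 37 C; LiveBLAzer B/G FRET substrate 2 h RT; fluorescence intensity read. Antagonist mode, qHTS.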

[20] = biological target: Peroxisome proliferator-activated receptor delta (Homo sapiens) (UniProt Q03181); experiment: qHTS assay to identify small molecule antagonists of the peroxisome proliferator-activated receptor delta (PPARd) signaling pathway (AID 743215; active = well fitted inhibition curve with a large enough effect in the signal ratio in the repeat runs, not every such curve was filed as active; the % refers to the signal ratio; note: potency is the fitted concentration of half-maximal effect)
Method in brief: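 Read-out is beta-lactamase FRET fluorescence, measured 2 h after substrate addition at room temperature. Beforehand, UAS-bla HEK293H cells carrying the PPARd reporter were exposed to compounds with L165041 at 300 nM final for 17 h at 37 C.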
% is set by controls: 0 for no effect and ±100 for the full control effect.

Sequence of Peroxisome proliferator-activated receptor delta (Homo sapiens) (Q03181 whole entry, looked up): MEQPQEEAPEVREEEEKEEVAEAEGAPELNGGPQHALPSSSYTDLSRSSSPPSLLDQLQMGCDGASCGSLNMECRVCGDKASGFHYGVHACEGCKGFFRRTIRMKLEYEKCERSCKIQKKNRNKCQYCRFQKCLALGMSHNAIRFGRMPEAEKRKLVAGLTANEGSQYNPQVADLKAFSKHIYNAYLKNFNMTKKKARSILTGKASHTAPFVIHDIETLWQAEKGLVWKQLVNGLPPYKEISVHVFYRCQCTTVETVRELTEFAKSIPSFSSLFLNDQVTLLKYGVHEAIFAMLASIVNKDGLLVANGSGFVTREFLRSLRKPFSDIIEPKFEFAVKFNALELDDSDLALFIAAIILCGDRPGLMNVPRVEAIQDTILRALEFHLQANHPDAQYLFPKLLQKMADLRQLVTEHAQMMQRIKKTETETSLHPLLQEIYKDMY
Sequence of Glucocorticoid receptor (Homo sapiens) (P04150 whole entry, looked up): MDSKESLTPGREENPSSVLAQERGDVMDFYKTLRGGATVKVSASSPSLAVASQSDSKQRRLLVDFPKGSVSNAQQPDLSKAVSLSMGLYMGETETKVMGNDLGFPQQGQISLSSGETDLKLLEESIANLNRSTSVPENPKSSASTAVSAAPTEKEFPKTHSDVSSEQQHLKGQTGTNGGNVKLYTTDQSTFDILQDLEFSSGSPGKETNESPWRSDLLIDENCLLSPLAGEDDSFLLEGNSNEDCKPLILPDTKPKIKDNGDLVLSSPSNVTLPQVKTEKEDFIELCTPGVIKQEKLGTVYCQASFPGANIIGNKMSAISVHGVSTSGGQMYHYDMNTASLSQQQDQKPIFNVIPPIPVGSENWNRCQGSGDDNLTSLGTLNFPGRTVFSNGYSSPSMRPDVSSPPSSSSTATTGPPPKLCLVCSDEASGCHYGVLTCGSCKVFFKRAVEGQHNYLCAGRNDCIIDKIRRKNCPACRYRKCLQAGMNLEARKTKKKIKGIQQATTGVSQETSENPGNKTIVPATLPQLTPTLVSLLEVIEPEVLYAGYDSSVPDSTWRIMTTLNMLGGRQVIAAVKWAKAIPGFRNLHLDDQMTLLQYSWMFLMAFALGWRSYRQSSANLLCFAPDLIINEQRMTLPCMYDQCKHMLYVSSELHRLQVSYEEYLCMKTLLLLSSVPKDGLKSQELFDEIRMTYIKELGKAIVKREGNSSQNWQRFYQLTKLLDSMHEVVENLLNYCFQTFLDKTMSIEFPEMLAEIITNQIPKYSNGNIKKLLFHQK
Sequence of Peroxisome proliferator-activated receptor gamma (Homo sapiens) (P37231 whole entry, looked up): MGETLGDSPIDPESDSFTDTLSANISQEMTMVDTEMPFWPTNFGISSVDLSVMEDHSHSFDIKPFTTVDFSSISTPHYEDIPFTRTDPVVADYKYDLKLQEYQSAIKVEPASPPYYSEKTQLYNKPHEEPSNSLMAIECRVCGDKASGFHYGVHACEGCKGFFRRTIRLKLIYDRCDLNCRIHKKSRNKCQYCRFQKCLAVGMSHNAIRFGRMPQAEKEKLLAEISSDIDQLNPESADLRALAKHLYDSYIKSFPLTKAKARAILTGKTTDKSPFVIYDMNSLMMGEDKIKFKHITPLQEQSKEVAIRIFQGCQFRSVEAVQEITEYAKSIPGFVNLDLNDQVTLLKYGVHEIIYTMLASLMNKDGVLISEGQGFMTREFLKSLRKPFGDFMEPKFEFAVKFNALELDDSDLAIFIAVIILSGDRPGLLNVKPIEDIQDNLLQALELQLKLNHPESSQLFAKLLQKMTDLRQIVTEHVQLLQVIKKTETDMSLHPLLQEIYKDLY

CN1CSC(=S)N(C)C1
inactive and 1.09 µM (active): Potency [11]
inactive: Potency [1] | Potency [2] | Potency [3] | Potency [5] | Potency [6] | Potency [7] | Potency [8] | Potency [9] | Potency [10] | Potency [15]
active: Potency [4] 1.94 µM | Potency [12] 7.72 µM and 5.48 µM | Potency [13] 4.87 µM | Potency [14] 6.13 µM and 3.88 µM

Cc1ccc2nc3sc(=O)sc3nc2c1
inactive: activity, negative = cytotoxicity [16] -10.1% [at 19 µM]

COc1cc(OC)c(OC)cc1C=O
inactive: Potency [1] | Potency [2] | Potency [3] | Potency [4] | Potency [17] | Potency [10] | Potency [12]

CCN(CC)C(=O)Cl
inactive: outcome [18]

O=[N+]([O-])c1c(Cl)c(Cl)cc(Cl)c1Cl
inactive: Potency [1] | Potency [2] | Potency [6] | Potency [17] | Potency [8] | Potency [10] | Potency [14] | Potency [16] | outcome [18]

Cc1cc(C(C)(C)c2ccc(O)c(C)c2)ccc1O
inactive: Potency [1] | Potency [5] | Potency [6] | Potency [7]
active: Potency [19] 13.1 µM | Potency [9] 37 µM | Potency [10] 46.2 µM | Potency [14] 33 µM

CNC(=O)Oc1cc(C)c(SC)c(C)c1
inactive: outcome [18]

CCOC(=O)C(O)(c1ccc(Cl)cc1)c1ccc(Cl)cc1
active: Potency [1] 15.5 µM | Potency [3] 30.9 µM | Potency [5] 17.6 µM | Potency [10] 24.6 µM | Potency [12] 22.1 µM | Potency [14] 7.84 µM and 43.6 µM | Potency [15] 11.1 µM and 38.9 µM
24.8 µM (active) and inactive: Potency [7] | Potency [13]
7.84 µM (active) and inactive: Potency [11]
inactive: Potency [6] | Potency [8] | outcome [18]

CCC(C)=O
inactive: Potency [19]

Nc1ccc([N+](=O)[O-])cc1
inactive: Potency [4] | Potency [6]
active: Potency [2] 54.5 µM

O=S(=O)(C(Cl)(Cl)Cl)C(Cl)(Cl)Cl
active: Potency [16] 17.2 µM

ClC(Cl)=C(c1ccc(Cl)cc1)c1ccccc1Cl
inactive: Potency [16] | outcome [18]

N#Cc1cc([N+](=O)[O-])ccc1N
inactive: Potency [16] | outcome [18]

CO/C=C(/C(=O)OC)c1ccccc1Oc1cc(Oc2ccccc2C#N)ncn1
inactive: Potency [4] | Potency [6] | Potency [11]
active: Potency [2] 7.31 µM | Potency [7] 16.5 µM | Potency [14] 5.22 µM

O=C(Nc1ccccc1-c1ccc(Cl)cc1)c1cccnc1Cl
inactive: Potency [1] | Potency [2] | Potency [4] | Potency [6] | Potency [17] | Potency [8]

c1ccc2c(c1)Sc1ccccc1N2CC1CN2CCC1CC2 (centres undefined)
inactive: Potency [3] | Potency [5] | outcome [18]
active: Potency [19] 21.3 µM | Potency [7] 21.3 µM | Potency [9] 26.6 µM | Potency [10] 13.3 µM | Potency [12] 9.44 µM | Potency [20] 11.9 µM | Potency [13] 10.6 µM | Potency [14] 21.1 µM | Potency [15] 21.3 µM

O=C1C(I)=CC(=C(c2cc(I)c(O)c(I)c2)c2ccccc2C(=O)O)C=C1I
inactive: Potency [3] | Potency [6] | Potency [7] | Potency [17] | Potency [12] | Potency [20] | Potency [13] | Potency [15] | Potency [16]
active: Potency [19] 16.9 µM and 8.49 µM

Cc1nnc2n1-c1sc(CCc3ccc(CC(C)C)cc3)cc1C(c1ccccc1Cl)=NC2C (centres undefined)
inactive: Potency [3]
active: Potency [1] 23.7 µM | Potency [5] 23.9 µM | Potency [9] 29.8 µM [setting not given] | Potency [11] 29.8 µM | Potency [13] 33.5 µM | Potency [15] 23.9 µM

Cc1ccc(N(SC(F)(Cl)Cl)S(=O)(=O)N(C)C)cc1
active: Potency [9] 7.76 µM | Potency [10] 7.7 µM | Potency [12] 13.8 µM | Potency [13] 13.8 µM | Potency [14] 7.76 µM | Potency [16] 6.11 µM
inactive: Potency [5]

ClC1=C(Cl)[C@]2(Cl)[C@@H]3[C@@H](Cl)[C@H]4O[C@H]4[C@@H]3C1(Cl)C2(Cl)Cl
inactive: Potency [1] | Potency [2] | Potency [3] | Potency [7] | Potency [17] | Potency [8] | Potency [12] | Potency [20] | outcome [18]
active: Potency [9] 43.6 µM

COc1ccc(C(c2ccc(OC)cc2)C(Cl)(Cl)Cl)cc1
inactive: Potency [4] | Potency [17]
active: Potency [19] 34.5 µM

OCC(c1ccc(Cl)cc1)c1ccc(Cl)cc1
active: Potency [17] 68.6 µM | Potency [15] 54.9 µM
inactive: Potency [2] | Potency [7] | Potency [8] | Potency [11] | Potency [13] | outcome [18]

CC1COC(Cn2cncn2)(c2ccc(Oc3ccc(Cl)cc3)cc2Cl)O1 (centres undefined)
active: Potency [3] 2.43 µM | Potency [19] 43.6 µM | Potency [17] 13.7 µM | Potency [9] 49 µM | Potency [10] 54.5 µM | Potency [20] 49 µM | Potency [13] 49 µM | Potency [14] 54.9 µM | Potency [15] 49 µM
inactive: Potency [1] | Potency [11]

CCCCC(CC)COC(=O)CCCCC(=O)OCC(CC)CCCC (centres undefined)
inactive: Potency [20]

Cc1cccc(C)c1[N+](=O)[O-]
inactive: Potency [19]

Cc1ccccc1N=O
inactive: Potency [20]

C=CC(=O)OCCCC
inactive: Potency [20]

Clc1ccccc1-c1ccccc1Cl
inactive: Potency [2] | Potency [4] | Potency [5] | Potency [7] | Potency [8] | Potency [10] | Potency [11] | Potency [12] | Potency [20] | Potency [13] | Potency [14] | Potency [15]

Fc1c(F)c(F)c(Br)c(F)c1F
inactive: Potency [20]

Brc1ccc(-c2ccccc2)cc1
inactive: Potency [19]

CCc1cccc(C)c1N
inactive: Potency [19]

Cc1cccc([N+](=O)[O-])c1C
inactive: Potency [20]
